NPC1 promoter act: qHTS Assay for NPC1 Promoter Activators | Huh7 NPC1 promoter luciferase reporter, 24 h | Potency, µM (top dose mostly 9.22 µM), inactives show at the top dose activation, actives largely listed as activators | 2.4% of 320,000 active; also: % of control where 0% means no effect; nearly all actives have a fitted effect of over 60% in size
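Huh7 reporter cells (NPC1 promoter driving luciferase) are dosed with compound for 24 h at 37 °C, 5% CO2; luciferase detection reagent is then added and luminescence measured after 10 min at ambient temperature.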
Rab9 prom act: qHTS Assay for Rab9 Promoter Activators; Huh7 Rab9 promoter-luciferase reporter, luminescence, 24 h; Potency, µM (series often up to 9.22 µM), for inactives: at the top dose activation, negative = inhibition, usual class: activators; 2.8% of 320,000 active; also: % of control where 0% means no effect; nearly all actives have a fitted effect of over 60% in size
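Cell-based reporter: Huh7 stable for Rab9 promoter-driven luciferase, plated in reduced-serum medium with 10% FBS at 1500 cells/well, compound-treated 24 h at 37 °C, luminescence read after 10 min reagent.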
SMN2 splice enh: qHTS Assay for Enhancers of SMN2 Splice Variant Expression; 2.8% of 210,000 active; HEK293 SMN2-luciferase splicing reporter, luminescence, 30-36 h; AID 1458, 2008; Potency, µM (series often up to 46.1 µM), without a hit: top-dose activity change, positive = activation, hits mostly activators; also: % of control where 0% means no effect; nearly all actives have a fitted effect of over 55% in size
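HEK293 cells carry an SMN2 minigene-luciferase reporter in which exon 7 inclusion puts luciferase in frame. Cells were seeded at 2000 cells/well, attached for 10-12 hours, then exposed to compounds for 30-36 hours at 37C before ONE-Glo luminescence.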
ELG1 repair inh: qHTS screen for small molecules that inhibit ELG1-dependent DNA repair in human embryonic kidney (HEK293T) cells expressing luciferase-tagged ELG1 | HEK293T ELG1-luciferase reporter, luminescence, 16 h; DNA damage induced by 5-fluorouridine | Potency, µM (series often up to 46.1 µM), for the others: top-dose activity change, negative = inhibition, hits mostly inhibitors | 2.3% of 330,000 active; also: % is scaled to controls: 0 for no effect and ±100 for the full control effect; nearly all actives have a fitted effect of over 55% in size
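5-Fluorouridine DNA damage + compound/DMSO, 2,000 cells/well, 16 h, 37 °C/5% CO2. ONE-Glo, 30 min RT, luminescence. Readout = decrease in reporter signal.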
ELG1 genotoxic: qHTS screen for small molecules that induce genotoxicity in human embryonic kidney (HEK293T) cells expressing luciferase-tagged ELG1. HEK293T ELG1-luciferase reporter, luminescence, 16 h. Potency, µM (highest dose often 46 µM), for inactives: at the top dose activity change, positive = activation, usual class: activators. AID 504466, 2011. 1.3% of 330,000 active; also: % of control where 0% means no effect; nearly all actives have a fitted effect of over 60% in size
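HEK293T cells expressing luciferase-tagged ELG1 were exposed to compound or DMSO vehicle for 16 hr at 37 °C and 5% CO2. Luciferase activity was then measured with ONE-Glo after 30 min at room temperature.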
FLuc counter: qHTS profiling assay for firefly luciferase inhibitor/activator using purifed enzyme and Km concentrations of substrates (counterscreen for miR-21 project). Luciferin 4-monooxygenase (Photinus pyralis), P08659. purified FLuc, Km substrates, luminescence inhibition. Potency, µM (highest dose often 57.5 µM), inactives show at the highest dose activity change, negative = inhibition, usual class: inhibitors. 6.9% of 360,000 active. AID 588342, 2011;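 also: plate controls were vehicle for no effect and reference inhibitor for full effect; nearly all actives have a fitted effect of over 55% in size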
Target sequence (P08659 whole entry, looked up): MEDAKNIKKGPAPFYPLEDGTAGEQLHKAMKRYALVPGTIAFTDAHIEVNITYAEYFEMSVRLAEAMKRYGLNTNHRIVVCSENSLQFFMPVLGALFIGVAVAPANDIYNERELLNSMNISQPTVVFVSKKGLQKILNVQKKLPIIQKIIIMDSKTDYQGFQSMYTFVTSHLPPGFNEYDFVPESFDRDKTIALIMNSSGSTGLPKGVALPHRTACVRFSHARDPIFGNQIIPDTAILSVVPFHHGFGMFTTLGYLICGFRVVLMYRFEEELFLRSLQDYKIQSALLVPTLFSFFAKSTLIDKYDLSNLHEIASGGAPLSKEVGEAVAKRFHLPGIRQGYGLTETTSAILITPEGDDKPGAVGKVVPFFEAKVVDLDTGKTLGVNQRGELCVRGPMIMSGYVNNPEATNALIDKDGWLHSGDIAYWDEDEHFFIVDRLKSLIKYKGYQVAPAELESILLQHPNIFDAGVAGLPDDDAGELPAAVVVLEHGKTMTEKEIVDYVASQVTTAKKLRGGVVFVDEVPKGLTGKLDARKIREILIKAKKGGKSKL
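Purified P. pyralis luciferase (10nM final) with 10uM D-luciferin and 10uM ATP (Km levels) in 50mM Tris acetate pH 7.5, 10mM Mg acetate, 0.01% Tween-20, 0.05% BSA; qHTS 6-point titration, ~60 µM downward; luminescence read.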
* marks the source's active call; other numbers are inactive results; ? = inconclusive; / = no result given. A selection: hits, their analogues and other compounds. The true share with any hit is near 9.3%. Calls follow the shape of the dose curve; as a rule, active = well fitted curve in the direction sought with a large enough effect; inconclusive = small, poorly fitted or top-dose-only effect, or another doubt; inactive = no such curve, though single readings can be large; an effect the other way counts as inactive or inconclusive. Potency is read from the fitted curve at half-maximal effect.

SMILES	NPC1 promoter act	Rab9 prom act	SMN2 splice enh	ELG1 repair inh	ELG1 genotoxic	FLuc counter
CCCc1cc2c(=O)c(-c3ccccn3)coc2cc1OC	2µM*	1.6µM*	?	?	?	4.8µM*
COC(=O)N/N=C/c1cccc(OC(=O)c2ccc3c(c2)OCO3)c1	-2%	0%	/	1%	-1%	17µM*
O=C(NNc1c2ccccc2nc2ccccc12)c1ccc(O)cc1	1%	8%	-45%	?	5%	17µM*
CCC(=O)N1CCc2cc(CNC(=O)Nc3ccc(OC)cc3OC)ccc21	/	/	/	/	/	-8%
Cc1nc(NC(=S)NC(=O)c2cccs2)ccc1Br	6%	30%	?	?	?	4.8µM*
CCOc1cccc(-c2csc(C3COc4ccccc4O3)n2)c1 (configuration not stated)	?	4µM*	4µM*	?	?	2.1µM*
COC(=O)c1sc(NC(=O)c2c(C)noc2C)nc1C	6%	-2%	/	1%	?	24µM*
CSc1ccccc1OCc1cc(C(=O)N(C)C(C)c2nc(C)cs2)no1 (configuration not stated)	4%	3%	/	-24%	-8%	-8%
COc1ccc(NC(=O)COc2ccccc2Cc2ccccc2)cc1S(N)(=O)=O	-10%	-5%	/	6.5µM*	-20%	-1%
Clc1ccc(-c2cn3c(n2)CCC3)cc1	2.2µM*	?	18%	?	4.1µM*	12µM*
CCOC(=O)C1CCN(C(=O)CSCc2nc(-c3ccc(OCC)cc3)oc2C)CC1	-3%	-11%	-79%	-28%	21µM*	?
Cc1noc(NS(=O)(=O)c2ccc(N/C=C\C(=O)c3cccs3)cc2)c1C	-5%	-6%	-2%	-8%	4%	17µM*
O=C(COC(=O)C12CC3CC(CC(C3)C1)C2)Nc1ccc([N+](=O)[O-])cc1Cl	-3%	-5%	-6%	21µM*	0%	4%
O=C(Nc1ccc2nn(-c3ccccc3)nc2c1)c1ccc(-c2cccc(Cl)c2)o1	/	/	21%	/	/	-16%
CCOc1cc(N2CCOCC2)c(OCC)cc1NC(=O)C1=COCCO1	-1%	-6%	/	-16%	-4%	4%
O=C(c1csnn1)N1CCC2(CCCN(Cc3ccccc3)C2)CC1	/	/	6%	/	/	/
O=C(Nc1ccc(F)c(Cl)c1)c1nsc(Cl)c1Cl	2.2µM*	2.8µM*	/	?	21µM*	2.4µM*
C[C@@H]1CN([C@H](C)CO)C(=O)Cc2cc(NS(=O)(=O)c3cn(C)cn3)ccc2O[C@H]1CN(C)S(=O)(=O)c1ccc(Cl)cc1	/	/	/	3%	2%	/
Cc1cccc(C)c1Nc1c(-c2ccc(N3CCOCC3)cc2)nc2cnccn12	-2%	-2%	/	-1%	5%	?
CN(C)S(=O)(=O)c1ccc(C(=O)Nc2cccc(C(=O)O)c2)cc1	/	/	14%	/	/	21µM*
Cc1nc(C)c(-c2ccc(SCC(=O)Nc3cccc(C)c3C)nn2)s1	/	/	/	/	/	1%
CCCC(=O)Nc1ccc(NC(=O)c2cccc(OC)c2)nc1	?	3.2µM*	?	?	12%	12µM*
COc1cccc(OC)c1C(=O)Nc1cccc(-c2ccc(N3CCOCC3)nn2)c1	?	1.8µM*	/	?	0%	1.5µM*
Cc1nc(N2CCN(c3ccccn3)CC2)c2c(C)c(C(=O)N3CCN(c4ccc(F)cc4)CC3)sc2n1	-7%	-14%	/	23µM*	-22%	1%
CC1CN(C(=O)CCC(=O)NCc2cccc(Cl)c2)c2ccccc2S1 (configuration not stated)	/	/	-26%	/	/	-14%
SMILES	NPC1 promoter act	Rab9 prom act	SMN2 splice enh	ELG1 repair inh	ELG1 genotoxic	FLuc counter
O=S(=O)(NCc1nnc2ccccn12)c1ccc(Cl)cc1	-3%	0%	/	12%	3%	3%
COc1cc(OC)c(NC(=O)n2ncc3cc(Cl)ccc32)cc1Cl	/	/	/	/	/	4%
COC(=O)c1ccc(NS(=O)(=O)N(C)C)cc1	0%	-11%	21%	18%	1%	-2%
O=C(O)CSc1cc(C(=O)c2ccccc2O)cn2c(=O)c3c(-c4ccccc4)csc3nc12	-4%	1%	-2%	-15%	0%	15µM*
CCOC(=O)/C(C#N)=C/c1ccc(-c2ccccc2)o1	/	/	0%	/	/	9.5µM*
CCOC(=O)c1ccc(S(=O)(=O)NNC(=O)c2cccc(N(C)C)c2)cc1	5%	18%	15%	29%	0%	19µM*
CCN(CC)C(=O)CN1C(=O)NC2(CCc3ccccc3C2)C1=O (configuration not stated)	-5%	0%	14%	5%	-1%	-1%
Cc1sc2ncnc(N/N=C/c3cccc(O)c3)c2c1C	2%	-4%	?	?	?	11µM*
Cc1cccc(NC(=O)/C(C#N)=C\c2cccnc2)c1	0%	-2%	-12%	9%	-2%	?
Cc1ccc(Sc2ncccc2C(=O)NCc2cc([N+](=O)[O-])ccc2O)c(C)c1	4µM*	4µM*	/	?	?	8.5µM*
Cc1ccccc1-c1nc(-c2ccc(Br)o2)no1	1.8µM*	2.2µM*	/	?	?	3.4µM*
CC1(C)CCCN(Cc2c(O)ccc3c(=O)c(-c4nc5ccccc5s4)c(N)oc23)C1	11%	?	/	?	?	6µM*
CCOC(=O)c1c(C)[nH]c(C(=O)Nc2ccc(NC(C)=O)cc2)c1C	0%	0%	3%	-3%	0%	-19%
Cn1c(=O)c2c(ncn2CC2OCCO2)n(C)c1=O	1%	-9%	/	12%	1%	-1%
CCCNC(=O)c1cc(Cl)c(NC(=O)C2=CSCCO2)cc1OC	?	?	/	?	17%	19µM*
S=c1[nH]nc(-c2ccc3ccccc3n2)o1	-1%	-2%	-19%	?	11%	?

Compound activity from PubChem.
